Our source for the growth values is PubChem BioAssay (NCI).

Among the test systems are HCT-15 colon; HT29 colon; SNB-75 CNS; SNB-19 CNS; U251 CNS; PC-3 prostate; SK-MEL-5 melanoma; UACC-62 melanoma; LOX IMVI melanoma; SK-MEL-28 melanoma.
Assay in all cases: NCI-60 one-dose screen, 48 h (100 = growth as untreated, 0 = no growth, -100 = all killed)
What all share (conditions): 10 µM unless noted

The panel holds about 83,000 compounds, 20% with a hit somewhere; the sample as a whole holds those more often.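 Each cell line was grown in a 96-well plate and treated with one concentration of compound for 48 hours. Values below 10 were considered active.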 Unmarked numbers belong to inactive results. Activity calls are given as the source filed them.

As to `COc1cc2c(c(OC)c1OC)C(=O)CC(c1cccc(C(=O)Nc3ccc(C#N)cc3)c1)O2` (stereo not given), the growth with HCT-15 colon was 63%; in the assay with HT29 colon it was 86.4%; with SNB-75 CNS it was 74.8%; with SNB-19 CNS it was 89.5%; in the assay on U251 CNS, 94.7%; in the assay on PC-3 prostate, 39.2%. Further, the growth was 37.5% in the assay with SK-MEL-5 melanoma, 34.8% in the assay with UACC-62 melanoma, 79.6% in the assay on LOX IMVI melanoma and 95.6% with SK-MEL-28 melanoma.

Turning to `COc1cc2c(cc1OCCCN1CCN(C(=S)SCCC(C#N)(c3ccccc3)c3ccccc3)CC1)N=C[C@@H]1CCCN1C2=O`, the growth was -89.5% (active) with HCT-15 colon; -89.3% (active) in the assay on HT29 colon; -91.5% (active) in the assay on SNB-75 CNS; -44.4% (active) in the assay with SNB-19 CNS; -95.7% (active) in the assay with U251 CNS; -34.9% (active) with PC-3 prostate. For the same molecule, the growth in the assay with SK-MEL-5 melanoma was -100% (active); in the assay with UACC-62 melanoma, -72% (active); in the assay with LOX IMVI melanoma it was -100% (active); in the assay with SK-MEL-28 melanoma, -82.6% (active).

On to `CS(=O)(=O)c1ccc(-c2nc3ccccc3n2CC(=O)N/N=C/c2ccccc2)cc1`, for which the growth is 100% with HCT-15 colon; 88.5% with HT29 colon; 96.5% with SNB-75 CNS; 107% in the assay with SNB-19 CNS; 109% in the assay with U251 CNS; 96.9% in the assay on PC-3 prostate. Besides, the growth with SK-MEL-5 melanoma is 100%; in the assay on UACC-62 melanoma it was 94.4%; in the assay with LOX IMVI melanoma, 107%; with SK-MEL-28 melanoma it was 103%.

Take `COc1ccc(CN2C(=O)OC(C)(COC(C)=O)C2=O)cc1` (stereo not given): the growth is 102% in the assay on HCT-15 colon; 107% with HT29 colon; 100% in the assay with SNB-75 CNS; 102% in the assay on SNB-19 CNS; 104% in the assay on U251 CNS; 101% with PC-3 prostate. In addition, the growth was 101% in the assay with SK-MEL-5 melanoma, 95.6% in the assay with UACC-62 melanoma, 100% in the assay on LOX IMVI melanoma and 101% with SK-MEL-28 melanoma.

As for `Cc1ccc(NC(=O)c2sc3nc(C)c(C(O)c4ccccc4)cc3c2N)cc1` (stereo not given), the growth in the assay with HCT-15 colon was 9.64% (active); in the assay on HT29 colon, 9.15% (active); in the assay on SNB-75 CNS, 22.5%; in the assay on SNB-19 CNS, 24.5%; with U251 CNS, 13.9%; in the assay on PC-3 prostate it was 19.6%. The growth with SK-MEL-5 melanoma is 12.7%; in the assay on UACC-62 melanoma it was 28.8%; with LOX IMVI melanoma it was 23.5%; in the assay with SK-MEL-28 melanoma it was 57.6%.

As for `O=C(NNc1nc2cc(F)ccc2n2c(CN3CCOCC3)ccc12)c1ccccc1`, the growth in the assay on HCT-15 colon was 16.9%; in the assay with HT29 colon it was 1.95% (active); with SNB-75 CNS, 46.1%; with SNB-19 CNS, 18.8%; with U251 CNS it was -34.5% (active); in the assay with PC-3 prostate, 22.9%. The growth is -9.55% (active) in the assay with SK-MEL-5 melanoma, -4.27% (active) with UACC-62 melanoma, -39.6% (active) in the assay on LOX IMVI melanoma and 15.7% in the assay with SK-MEL-28 melanoma.

With `Oc1c(CN2CCC(N3CCOCC3)CC2)cc(Cc2cc(CN3CCC(N4CCOCC4)CC3)c(O)c3ncccc23)c2cccnc12`, the growth with HCT-15 colon is 24%; in the assay with HT29 colon it was 30.2%; with SNB-75 CNS, 56.9%; with SNB-19 CNS, 29.3%; with U251 CNS, 27.5%; with PC-3 prostate, 13.1%. For the same molecule, the growth in the assay with SK-MEL-5 melanoma is 8.31% (active); in the assay on UACC-62 melanoma it was -6.33% (active); with LOX IMVI melanoma it was 1.05% (active); with SK-MEL-28 melanoma it was 45%.

Turning to `Nc1ncccc1O`, the growth was 18.7% in the assay on HCT-15 colon; 26.6% in the assay on HT29 colon; 121% in the assay with SNB-75 CNS; 101% in the assay with SNB-19 CNS; 81.4% in the assay on U251 CNS; 133% in the assay on PC-3 prostate. The growth is 101% with SK-MEL-5 melanoma, 89.3% in the assay on UACC-62 melanoma, 75.2% in the assay on LOX IMVI melanoma and 106% in the assay on SK-MEL-28 melanoma.

With `C1CCC(N2CN3c4nonc4N4CN(C5CCCCC5)CN5c6nonc6N(C2)C3C45)CC1` (stereo not given), the growth with HCT-15 colon was 84.5%; with HT29 colon, 105%; with SNB-75 CNS, 88.7%; in the assay on SNB-19 CNS it was 102%; in the assay on U251 CNS it was 93.3%; with PC-3 prostate it was 87.9%. Further, the growth in the assay with SK-MEL-5 melanoma is 93.5%; in the assay with UACC-62 melanoma, 88.7%; with LOX IMVI melanoma it was 98.9%; with SK-MEL-28 melanoma, 101%.

Regarding `CN(C)c1ccc(CNCCO)cc1`, the growth is 106% in the assay on HCT-15 colon; 69.1% in the assay with HT29 colon; 101% in the assay on SNB-75 CNS; 98.5% in the assay on SNB-19 CNS; 89.4% in the assay on U251 CNS; 68.5% in the assay with PC-3 prostate. For the same molecule, the growth with SK-MEL-5 melanoma was 99.9%; with UACC-62 melanoma it was 90.2%; in the assay on LOX IMVI melanoma, 102%; in the assay with SK-MEL-28 melanoma, 81.7%.

Turning to `CCOC(=O)c1cnn(CC(C)O)c1NC(=O)NCc1cccc(F)c1` (stereo not given), the growth in the assay with HCT-15 colon was 107%; in the assay with HT29 colon, 84.3%; with SNB-75 CNS, 104%; with SNB-19 CNS, 107%; in the assay with U251 CNS it was 97.4%; with PC-3 prostate, 73.3%. Besides, the growth in the assay on SK-MEL-5 melanoma was 100%; with UACC-62 melanoma, 92.2%; with LOX IMVI melanoma, 97.1%; in the assay on SK-MEL-28 melanoma it was 113%.

`Cc1ccc(OCCOCCOCCOCCOCCOc2ccc(C)n(O)c2=S)c(=S)n1O`: the growth in the assay on HCT-15 colon was 29%; in the assay on HT29 colon, 25.7%; with SNB-75 CNS it was 24.8%; with SNB-19 CNS it was 16.7%; in the assay with U251 CNS, 12.3%; in the assay on PC-3 prostate, 33.3%. Further, the growth was -32.3% (active) with SK-MEL-5 melanoma, -13.9% (active) in the assay on UACC-62 melanoma, 3.58% (active) in the assay with LOX IMVI melanoma and 33.2% in the assay on SK-MEL-28 melanoma.

For `Nc1nc(N)c2c(n1)NC(c1cccc(Nc3ccnc4cc(C(F)(F)F)ccc34)c1)CC(c1ccc3c(c1)OCO3)=N2` (stereo not given), the growth in the assay with HCT-15 colon was 37.4%; in the assay with HT29 colon, 23.8%; with SNB-75 CNS, 78.7%; with SNB-19 CNS, 76.5%; with U251 CNS, 56.4%; in the assay on PC-3 prostate, 48.5%. Also, the growth is 66.4% with SK-MEL-5 melanoma, 90.6% in the assay with UACC-62 melanoma, 65.7% with LOX IMVI melanoma and 96.3% with SK-MEL-28 melanoma.
